G9a block – inhibitors of human histone lysine methyltransferase G9a. Potency, µM (highest dose often 102 µM), hits mostly inhibitors. AID 504332. Q96KQ7. G9a H3K9 monomethylation, AlphaScreen, 2 h. 350,000 compounds, 8.8% hits; further: nearly all actives have a fitted effect of over 75% in size
Target sequence (Q96KQ7 913-1193 limits assumed): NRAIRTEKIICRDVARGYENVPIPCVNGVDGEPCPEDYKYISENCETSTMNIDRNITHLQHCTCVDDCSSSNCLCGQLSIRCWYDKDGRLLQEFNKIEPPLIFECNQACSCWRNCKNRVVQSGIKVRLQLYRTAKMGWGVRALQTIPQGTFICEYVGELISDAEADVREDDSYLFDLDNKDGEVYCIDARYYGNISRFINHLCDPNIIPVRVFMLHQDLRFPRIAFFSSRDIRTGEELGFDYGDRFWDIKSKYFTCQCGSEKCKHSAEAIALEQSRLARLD
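Quantitative HTS format: methyltransferase activity on a biotin-tagged H3K9 peptide is measured by AlphaScreen, using a rabbit anti-monomethyl-H3K9 antibody with streptavidin donor and anti-IgG acceptor beads. Final levels are 20 nM enzyme, 500 nM peptide, 20 uM SAM; 2 h RT.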
BAZ2B inh – BAZ2B (human) inhibition. Q9UIF8. AlphaScreen BAZ2B-H3K14Ac peptide displacement. Potency, µM (doses to about 114 µM), hits mostly inhibitors. 360,000 compounds, 4.4% hits; further: nearly all actives have a fitted effect of over 60% in size
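AlphaScreen displacement of biotin-H3(5-23)K14Ac peptide (50 nM final) from BAZ2B (50 nM final) in PBS pH 7.4, 0.01% Tween-20; complex preformed 30 min RT, then compounds (top 110 uM) 30 min RT, beads 20 min dark.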
VDR inhibitor – vitamin D3 receptor (human) inhibition; P11473; VDR-SRC2-3 peptide fluorescence polarization, 2 h; Potency, µM, actives largely listed as inhibitors; 400,000 compounds, 0.93% hits; AID 504847
Target sequence (P11473 whole entry, looked up): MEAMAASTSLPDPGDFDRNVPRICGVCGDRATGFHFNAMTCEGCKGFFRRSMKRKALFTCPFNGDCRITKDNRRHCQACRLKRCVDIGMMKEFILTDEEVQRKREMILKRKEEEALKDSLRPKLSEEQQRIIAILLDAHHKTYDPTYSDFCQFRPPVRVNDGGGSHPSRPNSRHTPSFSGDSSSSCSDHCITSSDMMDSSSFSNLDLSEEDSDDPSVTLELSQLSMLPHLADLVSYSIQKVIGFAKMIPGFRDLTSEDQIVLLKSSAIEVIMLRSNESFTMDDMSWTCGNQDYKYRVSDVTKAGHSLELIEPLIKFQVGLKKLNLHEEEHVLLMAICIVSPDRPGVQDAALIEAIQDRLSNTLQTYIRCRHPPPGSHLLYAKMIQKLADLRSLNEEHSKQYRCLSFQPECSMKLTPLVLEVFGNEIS
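Fluorescence polarization assay of small-molecule disruption of VDR binding to coregulator peptide SRC2-3. Compounds and controls pin-transferred, then read after 2 h incubation at ambient room temperature.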
JMJD2A Tudor – blocks the human JMJD2A Tudor domain. AlphaScreen JMJD2A-Tudor / H3K4me3 peptide binding. Potency, µM (doses to about 114 µM), hits mostly inhibitors. 390,000 compounds, 4.4% hits; further: nearly all actives have a fitted effect of over 50% in size
HP1b chromo inh – HP1-beta chromodomain-methylated histone interaction inhibition. P83916. AlphaScreen HP1-beta / biotin-H3K9me3 peptide binding. Potency, µM (series often up to 114 µM), hits mostly inhibitors. 390,000 compounds, 0.56% hits; further: nearly all actives have a fitted effect of over 70% in size
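HP1-beta protein (50 nM final) preincubated 30 min at room temperature with biotinylated H3(1-18)K9me3 peptide (50 nM) in PBS pH 7.4, 0.01% Tween-20, then compound added for 30 min. AlphaScreen streptavidin donor/nickel chelate acceptor beads (10 ug/mL final), 30 min dark, luminescence read.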
PLK1 PBD block – inhibitors of human PLK1 polo-box domain binding; Potency, µM, most hits filed as inhibitors; Plk1 PBD binding of FITC phosphopeptide, fluorescence polarization; 360,000 compounds, 2.8% hits; further: series mostly up to about 57 µM; nearly all actives have a fitted effect of over 65% in size
Numbers stand for hits; i = inactive; ? = inconclusive; nt = no result given; ! = a repeat was not active; [ ] = dose if it differs, or a comment. Hits are enriched below; roughly 11% of the tested compounds scored in any of these assays. The call rests on the fitted dose curve; in most records, active means well fitted curve in the direction sought with a large enough effect; inconclusive means small, poorly fitted or top-dose-only effect, or another doubt; inactive means no such curve, though single readings can be large; an effect the other way counts as inactive or inconclusive.

SMILES	G9a block	BAZ2B inh	VDR inhibitor	JMJD2A Tudor	HP1b chromo inh	PLK1 PBD block
O=C1NC(=O)C(CCc2ccncc2)(CCc2ccccn2)C(=O)N1c1ccc(Br)cc1 (centres undefined)	i[12.7 µM]	89µM	i	i	i	i
OC(Cn1cncn1)(Cn1cncn1)c1ccc(F)cc1F	i[2.33 µM]	nt	i	i	i	i
COc1ccc(-c2nc(CN3C(=O)CN=C(c4ccccc4)c4ccccc43)c(C)o2)cc1	?	i	i	i	i	nt
CCCCN1C(=O)/C(=C\c2ccco2)C(=O)N(CCc2ccccc2)C1=O	32µM	35µM	i	?	?	0.84µM
COc1cccc(C2SCC(=O)Nc3c2c(C)nn3-c2ccc(C)c(Cl)c2)c1OC (centres undefined)	i	i	i	i	i	nt
CC1=NN(c2ccccc2)C(=O)/C1=C/c1c(O)[nH]c(=O)[nH]c1=O	40µM	?	i	i	i	i
CCN(CC)c1ccc(N=Cc2c(O)n(-c3ccc(Cl)cc3)c(=O)[nH]c2=O)cc1	nt	i	i	i	i	?
CCCOP(=O)(OCCC)C(Nc1ccc(C(C)C)cc1)c1ccc([N+](=O)[O-])cc1 (centres undefined)	?	56µM	i	?	i	i
COc1ccc2c3c1OC1C[C@@H](O)C=C[C@@]31CCN(C)C2 (some centres undefined)	i[21.5 µM]	nt	i	nt	nt	nt
O=[N+]([O-])c1ccccc1CNCCc1ccc(F)cc1	7.9µM	50µM	i	10µM	?	i
COc1cc(OC)c(OC)cc1CNCCc1ccc(OC)c(OC)c1	?	?	i	3.2µM	?	i
COc1ccc(CCNCc2ccc(Br)cc2)cc1OC	i	50µM	i	20µM	?	i
CCOP(=O)(C#Cc1ccccc1)C(O)c1ccc(Br)cc1 (centres undefined)	i	i	i	i	i	i
C(=NC12CN3CN(CN(C3)C1)C2)c1cccs1	i[0.501 µM]	i	i	i	i	i
Cc1c2ccncc2c(C)c2c1[nH]c1ccccc12	21µM!	56µM	i	i	i	i
O=[N+]([O-])c1ccc(S(=O)(=O)N2CCn3cccc3C2c2ccccc2F)cc1 (centres undefined)	?	32µM	i	?	i	nt
F/C(COc1ccc2c(c1)[nH]c1ccccc12)=C1/CN2CCC1CC2	?	nt	i	nt	nt	nt
CC(=O)c1ccc2c(c1)OCO2	i	i	i	i	i	i
OCCCc1ccc(O)c(O)c1	i	i	i	40µM	?	i
Cn1cnc([N+](=O)[O-])c1Sc1ccc([N+](=O)[O-])cc1	nt	i	i	i	i	11µM
O=c1[nH]c(=S)[nH]c(O)c1N=Nc1cc(S(=O)(=O)Nc2ccc(Cl)cc2)ccc1Cl	?	35µM	i	35µM	40µM	30µM
CC(C)C[C@H]1C(=O)N2CCCC2[C@]2(O)O[C@](NC(=O)[C@@H]3C=C4c5cccc6[nH]c(Br)c(c56)C[C@H]4N(C)C3)(C(C)C)C(=O)N12 (some centres undefined)	22µM	nt	18µM	nt	nt	nt
O=[N+]([O-])c1ccccc1CNCCc1c[nH]c2ccccc12	nt	50µM	i	22µM	?	i
CCn1c(SCC(=O)NCc2ccccc2)nnc1C(CO)NC(=O)c1ccccc1 (centres undefined)	32µM	i	i	i	i	i
CC(=O)N(C)CC#CCN1CCC(O)CC1	nt	nt	i	32µM	i	nt
SMILES	G9a block	BAZ2B inh	VDR inhibitor	JMJD2A Tudor	HP1b chromo inh	PLK1 PBD block
CC(C)C[C@H]1C(=O)N2CCC[C@H]2[C@]2(O)O[C@](NC(=O)C3C=C4c5cccc6[nH]c(Br)c(c56)C[C@H]4N(C)C3)(C(C)C)C(=O)N12 (some centres undefined)	nt	nt	i	?	i	i
Clc1ccc(C2CC3CCC2N3)cn1 (centres undefined)	i	nt	i	nt	nt	nt
O=C1C2CC=CCC2C(=O)N1SC(Cl)(Cl)Cl (centres undefined)	1.6µM	nt	4µM	nt	nt	nt
CC1=Nc2ccccc2/C1=C/c1c(O)n(C)c(=O)[nH]c1=O	nt	i	i	i	i	?
CCOC(=O)c1ncn2c1[C@H]1CCCN1C(=O)c1cc(OC)ccc1-2	nt	nt	i	nt	nt	nt
CC(=O)[C@H]1[C@H](C#N)C[C@H]2[C@@H]3CC=C4C[C@@H](O)CC[C@]4(C)[C@H]3CC[C@@]21C	i	i	i	i	i	i
CSc1ccc(Cl)c(C(=O)OCC(=O)N2CCN(C(=O)c3ccco3)CC2)c1	?	i	i	i	i	i
COc1ccccc1N=Nc1ccc(N)c(C)c1	i[2.33 µM]	35µM	i	45µM	?	i
Cc1ccc(Cl)cc1Nc1nn2c(=O)c3ccc(C(=O)NCc4cccs4)cc3nc2s1	i	?	i	?	i	nt
COc1ccc(C(=O)C23CN4CN(CN(C4)C2)C3)cc1	i	i	i	i	i	i
CN(C)c1ccc(C=C2C=CC=C2)cc1	nt	nt	i	18µM	22µM	i
CCCN(CCC)CCc1ccc(O)c(O)c1	20µM!	nt	i	nt	nt	nt
O=C(C1CCCN(S(=O)(=O)c2cccc3nsnc23)C1)N1CCN(c2cccc(Cl)c2)CC1 (centres undefined)	?	nt	i	?	i	nt
CC(=O)[C@@H]1CC[C@H]2[C@@H]3CC[C@@H]4CC(=O)CC[C@]4(C)[C@H]3CC[C@]12C	i	nt	50µM	nt	nt	nt
CNC(=O)Oc1ccc2c(c1)[C@@]1(C)CCN(C)C1N2C (some centres undefined)	i[2.33 µM]	nt	i	nt	nt	nt
C=CCN1CC[C@]23c4c5ccc(O)c4O[C@H]2/C(=N/NC(=O)c2ccccc2)CC[C@@]3(O)[C@H]1C5	35µM	nt	?	i	i	i
c1ccc(/N=C2\N=C(Nc3ccccn3)c3ccccc32)nc1	nt	nt	i	i	i	i
C[C@H](CO)N1C[C@H](C)[C@@H](CN(C)S(=O)(=O)c2cccs2)Oc2ccc(NC(=O)Nc3ccc4c(c3)OCO4)cc2C1=O	nt	nt	i	?	i	i
CN1C2CCC1CC(OC(=O)C1CCC(C(=O)OC3CC4CCC(C3)N4C)(c3ccccc3)c3ccccc31)C2 (centres undefined)	nt	nt	i	nt	nt	nt
O=c1c(/C=N/N2CCOCC2)c(O)n(-c2ccccc2)c(=S)n1-c1ccccc1	50µM	?	i	i	i	i
Cc1cc(O)cc2c1O[C@@](C)(CCC[C@@H](C)CCC[C@@H](C)CCCC(C)C)CC2	i	i	i	?	i	i
CN1CN=C(N[N+](=O)[O-])N(Cc2ccco2)C1	i	i	?	i	i	i
CCNC(=O)[C@H]1O[C@@H](n2cnc3c(N)ncnc32)[C@H](O)[C@H]1O	i[12.7 µM]	nt	nt	nt	nt	nt
Cc1cccc(C)c1Oc1nc(-c2ccccc2)ncc1S(=O)(=O)c1ccccc1	i	i	i	i	i	i
CCOP(=O)(Nc1ccc2c(c1)C(=NNC(N)=S)c1ccccc1-2)OCC	nt	nt	?	?	?	27µM
CN1CCN(CC#CCOc2ccc(Cl)cc2)CC1	11µM	40µM	i	7.9µM	?	i
Clc1ccc(Cn2ccnc2)cn1	i	i	i	i	i	i
Fc1ccc(CCNCc2ccc(Cl)c(Cl)c2)cc1	i[12.7 µM]	i	i	i	i	i
